# CIT2 TOR yeast – modulators of TOR pathway CIT2-GFP in S. cerevisiae. S. cerevisiae CIT2-GFP strain, flow cytometry, 3 h; 100 means same as DMSO wells. GFP response vs DMSO, % at 10 µM. 0.065% of 320,000 active;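 active = GFP response relative to DMSO above a set limit, near the screen mean plus 3 SD, cut at about 150% in these data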;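 also: ratio of well median GFP fluorescence to mean of DMSO wells on the plate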
# RPL19A TOR yeast – yeast TOR pathway RPL19A-GFP modulation; 0.3% of 330,000 active; percent response vs DMSO, % at 10 µM; S. cerevisiae RPL19A-GFP strain, flow cytometry, 3 h; hits give low values; AID 2025;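 active = percent response vs DMSO below 50%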;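 also: median channel GFP fluorescence of the barcoded RPL19A-GFP strain; lower means less RPL19A-GFP as with rapamycin TOR inhibition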
# MEP2 TOR yeast – yeast TOR pathway MEP2-GFP modulation | S. cerevisiae MEP2-GFP strain, flow cytometry GFP, 3 h; 100% = DMSO control level | GFP response vs DMSO, % at 10 µM | 0.51% of 330,000 active;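 active = GFP response versus DMSO above a set limit, roughly screen mean plus 3 SD, cut at about 180% in these data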;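 also: median GFP fluorescence of the barcode-gated MEP2-GFP cells per well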
# AGP1-GFP MLPCN – yeast TOR pathway AGP1-GFP modulation; 0.02% of 320,000 active; S. cerevisiae AGP1-GFP multiplex flow cytometry, 3 h; GFP as percent of DMSO wells; GFP response vs DMSO, % at 10 µM;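 active = GFP response relative to DMSO above a set limit, near screen average plus 3 SD, cut at about 150% in these data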;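 also: median GFP channel fluorescence of the gated AGP1 strain per well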
# LAP4 TOR yeast – modulators of TOR pathway LAP4-GFP in S. cerevisiae; S. cerevisiae LAP4-GFP multiplex, flow cytometry GFP, 3 h; median GFP as percent of DMSO wells; GFP response vs DMSO, % at 10 µM; 0.34% of 320,000 active; AID 2023;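 active = GFP response vs DMSO above a set limit, about the screen mean plus 3 SD, cut at about 150% in these data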
# LAP4-GFP pick2 – second confirmation of modulators of TOR reporter LAP4-GFP in yeast | shares compounds with LAP4 TOR yeast | S. cerevisiae LAP4-GFP strain, flow cytometry GFP, 3 h | GFP response vs DMSO, % at 10 µM | 20% of 590 active | AID 2621;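 active = GFP signal as percent of the solvent control above about 150%, meaning raised reporter expression, limit read from the data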
# MEP2-GFP pick2 – second confirmation of modulators of TOR reporter MEP2-GFP in yeast | shares compounds with LAP4 TOR yeast | GFP response vs DMSO, % at 10 µM | S. cerevisiae MEP2-GFP strain, flow cytometry GFP, 3 h | 10% of 590 active;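 active = GFP signal above 150% of the solvent control wells, that is a rise of more than half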;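 also: median channel GFP fluorescence of all gated yeast cells per well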
# RPL19A-GFP pick2 – reconfirmed modulator of RPL19A-GFP TOR reporter in yeast. shares compounds with LAP4 TOR yeast. S. cerevisiae RPL19A-GFP strain, flow cytometry GFP, 3 h; hits give low values; 100% means same as DMSO wells. GFP response vs DMSO, % at 10 µM. 3% of 590 active;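 active = under 65% GFP response relative to DMSO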;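 also: median GFP channel fluorescence per well over the all cells gate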
# CIT2 GFP CP2 – second confirmation of modulators of TOR reporter CIT2-GFP in yeast; GFP response vs DMSO, % at 10 µM; S. cerevisiae CIT2-GFP strain, flow cytometry GFP, 3 h; DMSO control wells read 100%; shares compounds with LAP4 TOR yeast; 8% of 590 active;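 active = GFP response vs DMSO above about 150%, limit read from the data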;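 also: median green fluorescence per well over all gated yeast cells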
# AGP1 GFP CP2 – second confirmation of modulators of TOR reporter AGP1-GFP in yeast; shares compounds with LAP4 TOR yeast; S. cerevisiae AGP1-GFP strain, flow cytometry GFP, 3 h; percent response vs DMSO, % at 10 µM; 590 tested, under 10 active; AID 2643;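 active = over 150 percent of DMSO response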;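 also: median GFP channel fluorescence over all cells without mother daughter split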
# s288c autofluor – yeast s288c autofluorescence artifact, counter-screen; shares compounds with LAP4 TOR yeast; S. cerevisiae s288c, 520 nm autofluorescence, flow cytometry, 3 h; hits give high values; zero means same as solvent-only cells; fluorescence change (kMESF span) at 33 µM; 610 tested, under 10 active; AID 2757;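 active = fluorescence span over the dose series, or activity score, above about 33, limit read from the data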
# s288c autofl DR – yeast s288c autofluorescence artifact in dose response; fluorescence change (span) at 33 µM; S. cerevisiae s288c parental, compound autofluorescence, flow cytometry, 3 h; AID 488829; 110 tested, under 10 active; shares compounds with LAP4 TOR yeast;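 active = fluorescence change span, or the activity score built from it, above 25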
# TORC1 bypass gr – stops wildtype yeast growth while TORC1 bypass cells still grow; shares compounds with LAP4 TOR yeast; S. cerevisiae BY4741 spot growth rating, 48-72 h; hits give low values; growth rating (0-3) at 30 µM; 120 tested, under 10 active;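 active = growth rating at most 1 for wild type yeast while the TORC1 bypass strain still grows fully, rated 3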
# Numbers stand for hits; – = inactive; · = no result given; + = active, no number; [ ] = remark or other dose. This is a sample that favours compounds with a hit; in the whole collection about 0.93% have one here.
SMILES,CIT2 TOR yeast,RPL19A TOR yeast,MEP2 TOR yeast,AGP1-GFP MLPCN,LAP4 TOR yeast,LAP4-GFP pick2,MEP2-GFP pick2,RPL19A-GFP pick2,CIT2 GFP CP2,AGP1 GFP CP2,s288c autofluor,others
COCCn1c(C)cc(C(=O)COc2ccc(N(C)S(=O)(=O)c3ccc(C)cc3)cc2)c1C,–,–,–,–,–,·,·,·,·,·,·,
COc1cc2ncnc(NCc3ccc(F)cc3)c2cc1OC,–,–,–,–,–,·,·,·,·,·,·,
O=C(COC(=O)COc1ccccc1F)NCc1ccco1,–,–,–,–,–,·,·,·,·,·,·,
O=C(CCc1ccccc1)NNC(=S)NC(=O)c1ccccc1,–,–,–,–,243.4,·,·,·,·,·,–,s288c autofl DR=–;TORC1 bypass gr=–
CNc1nc(N)c([N+](=O)[O-])c(Nc2cccc(F)c2)n1,274.2[may fluoresce green],–,337.6[may fluoresce green],–,–,–,+,–,350.4,159.4,–,s288c autofl DR=–;TORC1 bypass gr=1
C#CCOCCOCCOCCNc1nc(N2CCN(C(=O)CCCCCCCCCCNC(=O)Cn3cc(CCCCCN)nn3)CC2)nc(N2CCN(C(=O)CCCCCCCCCCNC(=O)[C@@H](CCC(=O)O)n3cc(CCCCCN)nn3)CC2)n1,–,–,–,–,–,·,·,·,·,·,·,
COc1cc(C=C2C(=O)c3ccccc3C2=O)cc(OC)c1,–,–,–,–,–,–,–,–,–,–,–,
Cc1ccc(N=Cc2nc(-c3ccco3)oc2O)cc1,–,–,–,–,–,·,·,·,·,·,·,
CC(C)OC(=O)CSc1nc2ncc(Cl)cc2[nH]1,–,–,–,–,–,·,·,·,·,·,·,
NS(=O)(=O)c1ccc(CCNC(=O)C(=O)c2cn(CC(=O)N3CCOCC3)c3ccccc23)cc1,171.3,–,–,–,–,–,–,–,–,–,·,
O=C(C1CCC(CNS(=O)(=O)c2cccs2)CC1)N1CCN(c2ccc(Cl)cc2)CC1 (stereo unspecified),–,–,–,–,–,·,·,·,·,·,·,
COc1ccc2c(c1)c1nnc(SC)nc1n2C,–,–,–,–,–,–,–,53,–,–,–,
CC1=C(C)/C(=N\OS(=O)(=O)c2ccc(C)cc2)C=CC1=O,–,–,–,–,244,160,–,–,153,–,–,
O=C(O)c1cccc(-n2cccc2/C=C/[N+](=O)[O-])c1,–,–,–,–,163,–,–,–,–,–,·,
O=[N+]([O-])c1ccc(N=Nc2c(Cl)cc(O)cc2Cl)cc1,–,–,–,–,278,·,·,·,·,·,–,
CCN(CC)c1ccc(/C=C2\C(=O)c3ccc(C(=O)O)cc3C2=O)cc1,228,–,323,–,235,277,391,–,263,–,–,
COc1cc(/C=N/N(C)S(=O)(=O)c2ccc(C)cc2)cc([N+](=O)[O-])c1O,–,–,–,–,–,·,·,·,·,·,·,
Cc1cc([N+](=O)[O-])ccc1NC(=O)Nc1ccc(F)cc1F,–,–,–,–,170.6,–,–,–,–,–,·,
Cc1ccccc1[C@]1(C)ON(c2ccccc2C(F)(F)F)C1=O,–,–,–,–,–,–,–,–,–,–,–,
N#C/C(=C/c1ccc(N2CCCCC2)o1)c1cccc(F)c1,–,–,–,–,151.6,–,–,–,–,–,·,
CC(C)C1N(C(=O)CN2CCCCC2)CCN1S(=O)(=O)c1ccccc1 (stereo unspecified),–,–,–,–,–,·,·,·,·,·,·,
CCN(CC)C(=O)Cn1cc(C(=O)C(=O)NCCc2ccc(S(N)(=O)=O)cc2)c2ccccc21,–,–,–,–,–,·,·,·,·,·,·,
Cc1ccc(C(=O)O)cc1N1C(=O)c2cccc3c([N+](=O)[O-])ccc(c23)C1=O,–,–,–,–,–,·,·,·,·,·,·,
COc1ccc([N+](=O)[O-])c(S(=O)(=O)c2ccc(Cl)cc2)n1,–,–,–,–,–,·,·,·,·,·,–,s288c autofl DR=–;TORC1 bypass gr=–
O=C1N(c2ccccc2C(F)(F)F)OC1(Cc1ccccc1)c1ccccc1 (stereo unspecified),–,–,–,–,–,–,–,–,–,–,–,
SMILES,CIT2 TOR yeast,RPL19A TOR yeast,MEP2 TOR yeast,AGP1-GFP MLPCN,LAP4 TOR yeast,LAP4-GFP pick2,MEP2-GFP pick2,RPL19A-GFP pick2,CIT2 GFP CP2,AGP1 GFP CP2,s288c autofluor,others
O=C(O)Cn1c(=O)c2c(c3ccccc31)CCC2,–,–,881.3,–,–,–,–,–,–,–,·,
CCCCC(=O)NC(=S)NNC(=O)CCc1ccccc1,–,–,–,–,150.5,–,–,–,–,–,–,
O=c1c2cc(Br)ccc2nc(-c2ccc([N+](=O)[O-])cc2)n1O,–,–,–,–,–,–,169.4,51.4,–,–,–,
Cn1/c(=N/NC(=O)c2ccccc2F)sc2ccccc21,–,–,–,–,–,·,·,·,·,·,·,
S=c1[nH]nc(-c2n[nH]c3c2CCC3)n1/N=C/C=C/c1ccco1,·,–,–,·,·,·,·,·,·,·,·,
CCCCn1c(N)c(N(CCOC)C(=O)c2ccc(N3CCCC3=O)cc2)c(=O)[nH]c1=O,–,–,–,–,–,·,·,·,·,·,·,
CCOC(=O)COc1ccc2ccccc2c1/C=C/[N+](=O)[O-],–,–,–,–,229.7,292.6,–,–,–,–,–,
Cc1cccc(NC(=O)c2nc[nH]c2C(=O)N[C@@H](C)C(=O)OC(C)(C)C)c1,–,–,–,–,160.3,–,–,–,–,–,·,
COc1cc(/C=C2\C(=O)ON=C2c2ccc(Cl)cc2)ccc1O,–,–,–,–,224.3,·,·,·,·,·,–,
CCOc1ccc(Nc2nc(NC)nc(N)c2[N+](=O)[O-])cc1,·,·,·,·,·,·,·,·,·,·,·,s288c autofl DR=–;TORC1 bypass gr=–
COc1ccc(/C=C2\C(=O)ON=C2c2ccccc2)cc1,–,–,–,–,167.5,159.6,–,–,–,–,–,
O=C(O)c1nn(-c2ccccc2C(F)(F)F)cc1O,–,–,–,–,–,·,·,·,·,·,·,
CC1CC1C(=O)OCC(=O)Nc1ccc(S(=O)(=O)N2CCOCC2)cc1 (stereo unspecified),–,–,–,–,–,·,·,·,·,·,·,
N#Cc1ccc(-c2nc3ccc(Br)cc3c(=O)n2O)cc1,–,–,–,–,–,·,·,·,·,·,·,
